# Measurements: PubChem BioAssay (Tox21)
# Records with an inconclusive call do not appear. Where a call stands in place of a potency, no number is given. A number with no mark means an inactive call. Activity calls are given as the source filed them. Calls follow the shape of the dose curve; as a rule, active = well fitted cell-killing curve with a large enough effect in the repeat runs; inconclusive = weak or mixed curves; inactive = flat fitted curve, though single readings scatter.
# Assay: qHTS RealTime-Glo MT Cell Viability Assay in HepG2 cells - 16 hour (AID 1224885); also: nearly all actives have a fitted effect of over 50% in size
# Conditions: RealTime-Glo luminescence; series mostly up to 76.8 µM
# In short: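 Cell number in HepG2 cultures estimated from NanoLuc luminescence generated by metabolic reduction of a prosubstrate by living cells. The homogeneous, nonlytic format allowed repeated reads at 0, 8, 16, 24, 32 and 40 h of compound exposure.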
SMILES,"activity change, negative = cytotoxic",Potency
Nc1ccc(S(=O)(=O)Nc2ccnn2-c2ccccc2)cc1,-1.35% [at 15.8 µM],–
Nc1c2c(nc3ccccc13)CCCC2O (stereo not drawn),–,inactive
C[N+](C)(C)CCCCCC[N+](C)(C)C,–,inactive
CCc1ccc(O)c(OC)c1,–,inactive
OC(CCN1CCCCC1)(c1ccccc1)C1CC2C=CC1C2 (stereo not drawn),–,inactive
C=CCS(=O)(=O)O,–,inactive
CN(C(=O)c1c(O)c2ccccc2n(C)c1=O)c1ccccc1,–,inactive
COC(=O)CCSCCC(=O)OC,–,inactive
CC(C)(O)C(=O)c1ccccc1,–,inactive
CCCCCOC(=O)CCCCC,–,inactive
OCCOc1ccc(OCCO)cc1,–,inactive
N[C@H]1CN(c2c(F)cc3c(=O)c(C(=O)O)cn(C4C[C@H]4F)c3c2Cl)CC12CC2 (stereo partly drawn),–,inactive
COc1ccc2c(c1)c(CC(=O)OCC(=O)O)c(C)n2C(=O)c1ccc(Cl)cc1,–,inactive
COc1ccc2c(c1)CCCC2=O,–,inactive
OC[C@]1(O)OC[C@@H](O)[C@H](O)[C@@H]1O,–,inactive
NC(=O)Nc1ccccc1,–,inactive
CCS(=O)(=O)c1ccc(OC)c(C(=O)OC)c1,–,inactive
COc1ccc(CCN(C)CCCC(C#N)(c2cc(OC)c(OC)c(OC)c2)C(C)C)cc1OC (stereo not drawn),–,inactive
CCCC(=O)O[C@]1(C(=O)CO)CC[C@H]2[C@@H]3CCC4=CC(=O)CC[C@]4(C)[C@H]3[C@@H](O)C[C@@]21C,–,inactive
CCCCCCOC(=O)CCCCC(=O)OCCCCCC,–,inactive
CCOC(C)(C)C,–,inactive
CCO/C([O-])=N/c1c[n+](N2CCOCC2)no1,–,inactive
O=C1CCCCCCCCCCCN1,–,inactive
